# L3MBTL1 inh: qHTS Assay for the Inhibitors of L3MBTL1; Lethal(3)malignant brain tumor-like protein 1 (Homo sapiens), Q9Y468; 230,000 tested, 0.66% active; AlphaScreen L3MBTL1–H3K9me1 peptide binding; Potency, µM (highest dose often 57.1 µM), for the others: at the top dose activity, negative = inhibition, actives largely listed as inhibitors; also: % is scaled to controls: 0 for no effect and ±100 for the full control effect; nearly all actives have a fitted effect of over 60% in size
#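 AlphaScreen proximity signal between nickel-chelate acceptor and streptavidin donor beads (final 10 ug/mL) reports binding of 50 nM L3MBTL1 to 75 nM biotin-H3 K9me1 peptide; complex incubated with compounds 30 min at room temperature; cefsulodin titration as control.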
# G9a inh: qHTS Assay for Inhibitors of Histone Lysine Methyltransferase G9a. 350,000 tested, 8.8% active. Histone-lysine N-methyltransferase EHMT2 (Homo sapiens), Q96KQ7. Potency, µM (doses to about 102 µM), for the others: at the top dose activity, negative = inhibition, actives largely listed as inhibitors. AID 504332, 2011. G9a H3K9 monomethylation, AlphaScreen, 2 h; also: % is scaled to controls: 0 for no effect and ±100 for the full control effect; nearly all actives have a fitted effect of over 75% in size
# Target sequence (Q96KQ7 913-1193 limits assumed): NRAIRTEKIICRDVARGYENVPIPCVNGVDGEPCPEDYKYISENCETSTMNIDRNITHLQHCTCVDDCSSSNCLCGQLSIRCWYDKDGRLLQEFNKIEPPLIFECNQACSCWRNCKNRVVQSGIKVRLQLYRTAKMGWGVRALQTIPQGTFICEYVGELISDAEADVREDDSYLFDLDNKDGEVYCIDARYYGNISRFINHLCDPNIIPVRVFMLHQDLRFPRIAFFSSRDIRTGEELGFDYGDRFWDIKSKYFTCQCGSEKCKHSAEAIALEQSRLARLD
#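 AlphaScreen read-out: biotin-H3K9 peptide (500 nM) methylation by 20 nM enzyme with 20 uM SAM, 2 h at room temperature after 15 min compound preincubation; anti-monomethyl H3K9 antibody plus donor/acceptor beads, 10 min dark.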
# HP1b binding inh: HTS for Inhibitors of HP1-beta Chromodomain Interactions with Methylated Histone Tails. AlphaScreen HP1-beta / biotin-H3K9me3 peptide binding. 390,000 tested, 0.56% active. Potency, µM (titrated, usually from 114 µM), for the others: at the highest dose activity change, negative = inhibition, usual class: inhibitors. Chromobox protein homolog 1 (Homo sapiens), P83916; also: nearly all actives have a fitted effect of over 70% in size
# Target sequence (P83916 whole entry, looked up): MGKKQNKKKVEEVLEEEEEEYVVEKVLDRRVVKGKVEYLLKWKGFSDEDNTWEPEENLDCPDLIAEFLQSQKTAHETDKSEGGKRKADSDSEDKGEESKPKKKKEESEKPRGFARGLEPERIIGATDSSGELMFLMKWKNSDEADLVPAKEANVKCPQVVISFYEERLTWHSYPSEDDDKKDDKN
#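 Compound inhibition of the preformed complex between 50 nM HP1-beta and 50 nM biotinylated H3K9me3 peptide was read by AlphaScreen. Buffer was PBS pH 7.4 with 0.01% Tween-20. Incubations ran 30 min at room temperature, with 10 ug/mL donor/acceptor beads.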
# Sfp inh: qHTS Assay for Inhibitors of Bacillus subtilis Sfp phosphopantetheinyl transferase (PPTase); 4'-phosphopantetheinyl transferase ffp (Bacillus subtilis), Q9F4F7; Biochemical Sfp PPTase activity, qHTS; Potency, µM, for the others: largest response in the series, negative = inhibition, hits mostly inhibitors; 310,000 tested, 3.5% active;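 also: the enzyme is Sfp with the accession as filed and its product quenches rhodamine fluorescence; 0% = enzyme reaction without inhibitor and -100% = no enzyme wells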
#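 With Hepes-Na pH 7.6 buffer containing 10 mM MgCl2, Sfp (15 nM) modified BHQ-2-YbbR (12.5 uM) using rhodamine-CoA (5 uM). Two reads 30 minutes apart at 525/598 nm yielded each well's rate.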
# JMJD2A Tudor inh: qHTS Assay for Inhibitors of JMJD2A-Tudor Domain | Potency, µM (highest dose often 114 µM), for inactives: top-dose activity change, negative = inhibition, hits mostly inhibitors | 390,000 tested, 4.4% active | AlphaScreen JMJD2A-Tudor / H3K4me3 peptide binding; also: % is scaled to controls: 0 for no effect and ±100 for the full control effect; nearly all actives have a fitted effect of over 50% in size
# BAZ2B inh: qHTS Assay for Inhibitors of BAZ2B. 360,000 tested, 4.4% active. Bromodomain adjacent to zinc finger domain protein 2B (Homo sapiens), Q9UIF8. AlphaScreen BAZ2B-H3K14Ac peptide displacement. Potency, µM (series often up to 114 µM), without a hit: at the highest dose activity change, negative = inhibition, hits mostly inhibitors; also: % is scaled to controls: 0 for no effect and ±100 for the full control effect; nearly all actives have a fitted effect of over 60% in size
#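 Complex of BAZ2B and biotin-H3K14Ac (50 nM apiece) forms over 30 min at RT, then faces library compounds up to 110 uM for another 30 min; AlphaScreen beads added, 20 min dark incubation, luminescence read.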
# * hit, by the source's call; ? = inconclusive; · = not tested or not shown; ! = a repeat was not active; [ ] = remark or other dose. A selection: hits, their analogues and other compounds. The true share with any hit is near 12%. Calls follow the shape of the dose curve; as a rule, active = well fitted curve in the direction sought with a large enough effect; inconclusive = small, poorly fitted or top-dose-only effect, or another doubt; inactive = no such curve, though single readings can be large; an effect the other way counts as inactive or inconclusive. Potency is read from the fitted curve at half-maximal effect.
SMILES,L3MBTL1 inh,G9a inh,HP1b binding inh,Sfp inh,JMJD2A Tudor inh,BAZ2B inh
CC(C)c1ccc(NC(=O)Cn2nnc(C(=O)NCc3ccc(Cl)cc3)c2N)cc1,·,-2%[59 µM],-8%,·,-19%,9%[57.1 µM]
O=C(CSc1ncn[nH]1)NCc1ccc(Cl)cc1,·,24%,-1%,0%,-14%,8%
Cc1cccc(NC(=O)c2ccc(-n3c(C)nnc3C)cc2)c1,·,3%[59 µM],28%[57 µM],·,2%,-1%
COc1cccc(CN(C)C(=O)c2cc(-c3ccc(F)cc3)nc3ccccc23)c1,·,?,51%,22µM*,10%,?
CCCSC1=N/C(=C\C=C\c2ccco2)C(=O)S1,5.6µM*,14µM*,35µM*,32µM*,16µM*,11µM*
Cc1ccc([N+](=O)[O-])c(OCCN2CCC(Cc3ccccc3)CC2)c1,-11%,?,?,?,3.2µM*,22µM*
CCOC(=O)c1c(C)[nH]c(C)c1S(=O)(=O)N1CCC(C(=O)Nc2ccccc2CC)CC1,·,0%[59 µM],-13%,·,-22%,-9%
Cc1ccc(O)c(C2=NNC(c3ccc(Cl)cc3)C2)c1 (stereo not given),-13%,·,33%,14%,-34%,?
COc1cc2c(cc1OC)C(COc1ccc3c(C)cc(=O)oc3c1)N(C(=O)Cc1ccc(F)cc1)CC2 (stereo not given),·,4%[59 µM],15%,·,-10%,4%
CCOC(=O)C1=C(O)/C(=C/c2ccc(-c3ccccc3C(=O)O)o2)SC1=Nc1ccc(C)cc1,-1%,12%,-15%,5%,50µM*,-36%
Oc1c(CN2CCOCC2)cc(CN2CCOCC2)cc1CN1CCOCC1,·,·,21%,·,-12%,·
CCC(=O)NC(Nc1sc2c(c1C(=O)OC)CCC2)C(Cl)(Cl)Cl (stereo not given),-3%,9%[59 µM],18%,20µM*,-13%,?
CCc1nc(C)cn1S(=O)(=O)c1ccc(Cl)c(Cl)c1OC,·,-21%[59 µM],11%,·,-12%,-33%
CCCCCCCCCCCCC/C=C/[C@@H](O)[C@H](CO)NC(=O)CCCCC,·,·,·,-12%,·,·
O=C(O)c1cccnc1SCC(=O)N1CCCCCC1,?,50µM*,52%,5%,-18%,0%
O=C(NCCc1ccccc1)/C(=C/c1ccco1)c1ccccc1,-8%,10µM*,-18%,6.3µM*,-33%,?
C/C(C=O)=C/c1ccccc1,-2%,-4%[0.501 µM],20%,·,-14%,7%
O=C(CCCN1C(=O)/C(=C/c2ccccc2Cl)SC1=S)N1CCCC1,·,-6%[12.7 µM],?,?,14µM*,14µM*
Cc1c(C(=O)N2CCC(C)CC2)c(S(=O)(=O)Nc2cccc(C(F)(F)F)c2)c(C)n1C,·,-3%[12.7 µM],22%,·,-6%,-29%
O=C(O)CC1C(=O)NCCN1CCCc1ccccc1 (stereo not given),-2%,28µM*,25%,11%,-20%,1%
CN(C)S(=O)(=O)c1ccc(S(=O)(=O)N(CC(=O)Nc2ccccc2)CC2CCCO2)cc1 (stereo not given),-1%,32µM*,21%,-2%,-5%,-5%
c1cncc(-c2csc(NCc3ccco3)n2)c1,·,13%[12.7 µM],0%,-1%,?,-38%
C[C@H]1C[C@@H]2[C@@H]([C@@H](O)C[C@@]3(C)[C@H]2CC[C@]3(O)C(=O)CO)[C@@]2(C)C=CC(=O)C=C12,·,38%[21.5 µM],·,13%,·,·
CCCOc1ccc(-c2nonc2NC(=O)c2oc3ccc(Cl)cc3c2C)cc1OCCC,·,10%[59 µM],37%,·,-1%,2%
N#Cc1ccc(OCC(=O)NCCCn2ccnc2)cc1,?,·,9%[57 µM],·,63µM*,·
SMILES,L3MBTL1 inh,G9a inh,HP1b binding inh,Sfp inh,JMJD2A Tudor inh,BAZ2B inh
O=S(=O)(NNc1nccc(C(F)(F)F)n1)c1cccc(Cl)c1Cl,3%,8.9µM*,10%,35µM*,-14%,-3%
N/C(=N\OC(=O)c1ccc(Cl)cc1)c1ccccn1,10%,·,16%,0%,-19%,9%
O=S(=O)(NCCc1csc2nc(-c3ccc(Cl)cc3)nn12)c1cccs1,·,-3%[59 µM],15%,·,-16%,-13%
O=C(O)c1ccc(N2C(=O)c3cccc4c(C(=O)O)ccc(c34)C2=O)cc1,3.5µM*,13µM*,79µM*,-8%,45µM*,50µM*
C=CCNC(=O)c1ccc(C2SCC(=O)N2Cc2ccccc2)cc1 (stereo not given),2%,50µM*,27%,2%,-2%,-17%
Cc1ccc(OCc2nc(-c3ccc(C(=O)N4CCN(c5cccc(C(F)(F)F)c5)CC4)cc3)oc2C)cc1,·,-6%[59 µM],-2%,·,-26%,-22%
CCOC(=O)C1CCN(S(=O)(=O)c2ccc(-c3cc(C(F)(F)F)n(C)n3)s2)CC1,11%,·,45%,4%,1%,10%
COc1ccc(CNc2cccc3[nH]c(C(F)(F)F)nc23)cc1OC,·,-29%[2.33 µM],-26%,?,?,50µM*
CCn1c(=O)c2ccccc2n2c(SCC(=O)NCc3cccs3)nnc12,·,4%[12.7 µM],36%,14%,-6%,10%
O=C(c1cc([N+](=O)[O-])ccc1Cl)N1c2ccccc2Sc2ccccc21,-29%,8.9µM*,-34%,-11%,?,?
COC1=C(C(=O)c2ccccc2)C(=O)C2(CC=C(C)C)C[C@H](C(=O)OCC(F)(F)F)C(C)(C)[C@@]1(CC=C(C)C)C2=O (tested in a mixture with another compound),·,·,·,1%,·,·
O=C1CN(C(=O)c2c(F)cccc2Cl)C(c2ccc(F)cc2)c2cc(Br)ccc2N1 (stereo not given),·,-6%[59 µM],19%,·,-18%,-19%
Cc1cc(NC(=O)CSc2nc(-c3cccs3)cc(C(F)(F)F)n2)no1,9%,-7%,18%,15%,-5%,-4%
O=S(=O)(c1ccc2c(c1)OCCO2)N1CCN(S(=O)(=O)c2cc(F)c(Br)cc2F)CC1,·,·,·,·,-14%,·
COc1ccc(Nc2nc(C(=O)NCc3ccco3)cs2)cc1,·,?,-10%,2%,?,79µM*
COc1cccc(CNC(=O)Cn2nc(C)c([N+](=O)[O-])c2C)c1,1%,-95%,20%,17%,-15%,1%
O=C(O)/C=C/C(=O)c1ccc(O)cc1,0%,?,55%,2.2µM*,-11%,-2%
OC(CNCC(c1ccco1)N1CCCCC1)c1ccccc1 (stereo not given),-7%,2.2µM*,-56%,?,1.1µM*,50µM*
O=C(Nc1ccccc1C(=O)O)C1=NN=CC1,·,50µM*,?,-7%,-30%,-9%
O=C1CCCC2=C1C1O[C@](c3ccsc3)(Cc3c1ccc1ccccc31)O2,·,-22%[2.33 µM],·,-17%,·,0%[22.9 µM]
CN1CCN(CC(=O)Nc2nnc(-c3cccs3)s2)CC1,3%,?,4%,-1%,11µM*,-4%
COc1cc(/C=N/NC(=O)c2cccc([N+](=O)[O-])c2)cc(OC)c1O,·,?,38%,-13%,-7%,2%
C=CCn1c(=O)c2ccccc2n2c(SCC(=O)c3ccccc3)nnc12,5%,22µM*,-19%,4%,-11%[11.4 µM],1%

# Screening results from PubChem BioAssay.
